NPR1 antag – blocks ANP-stimulated signaling of human Npr1 receptor. HEK293 hNpr1 GloSensor cGMP, ANP-stimulated luminescence. Potency, µM (highest dose often 46.3 µM), without a hit: at the highest dose activity change, negative = inhibition, hits mostly inhibitors. P16066. 76,000 compounds, 1.6% hits; calls by dose curve; further: nearly all actives have a fitted effect of over 60% in size
Target sequence (P16066 whole entry, looked up): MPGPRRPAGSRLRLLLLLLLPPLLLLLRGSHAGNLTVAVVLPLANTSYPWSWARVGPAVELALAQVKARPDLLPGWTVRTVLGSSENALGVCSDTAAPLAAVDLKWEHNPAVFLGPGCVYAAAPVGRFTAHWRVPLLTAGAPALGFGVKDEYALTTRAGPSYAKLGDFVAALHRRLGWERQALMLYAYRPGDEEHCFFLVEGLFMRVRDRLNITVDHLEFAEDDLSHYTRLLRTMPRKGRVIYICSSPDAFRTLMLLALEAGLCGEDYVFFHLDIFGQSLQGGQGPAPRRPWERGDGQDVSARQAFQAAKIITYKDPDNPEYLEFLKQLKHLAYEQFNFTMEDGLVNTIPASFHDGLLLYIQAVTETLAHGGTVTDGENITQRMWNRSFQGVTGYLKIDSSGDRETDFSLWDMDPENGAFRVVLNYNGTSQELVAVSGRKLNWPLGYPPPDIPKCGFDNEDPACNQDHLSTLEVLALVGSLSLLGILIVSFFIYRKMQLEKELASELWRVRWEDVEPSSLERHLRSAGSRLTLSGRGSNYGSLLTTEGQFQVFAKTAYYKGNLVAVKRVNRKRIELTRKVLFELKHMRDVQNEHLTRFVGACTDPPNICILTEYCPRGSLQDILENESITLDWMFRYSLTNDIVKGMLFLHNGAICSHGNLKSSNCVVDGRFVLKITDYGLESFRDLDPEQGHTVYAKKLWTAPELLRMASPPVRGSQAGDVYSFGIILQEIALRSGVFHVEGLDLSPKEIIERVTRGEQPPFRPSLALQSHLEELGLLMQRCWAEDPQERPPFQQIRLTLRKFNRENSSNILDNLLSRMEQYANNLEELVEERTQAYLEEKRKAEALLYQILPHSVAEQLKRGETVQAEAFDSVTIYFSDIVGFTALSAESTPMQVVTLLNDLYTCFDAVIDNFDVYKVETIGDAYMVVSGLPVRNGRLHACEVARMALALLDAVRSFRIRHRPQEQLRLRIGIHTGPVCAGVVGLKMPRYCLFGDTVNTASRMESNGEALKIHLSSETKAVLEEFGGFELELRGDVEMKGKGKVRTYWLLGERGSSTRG
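Compound pre-incubated 30 min at room temperature on GloSensor-loaded HEK293 cells stably carrying hNpr1 and the pGS-40F cGMP biosensor. Stimulation uses hNppA at 0.1 nM final; luminescence is taken at baseline and 20 min post-agonist.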
NIH3T3 tox – cytotoxic compounds in NIH 3T3 cells | 94,000 compounds, 4.3% hits | Potency, µM (highest dose often 96.7 µM), for the others: at the top dose activity change, negative = cytotoxicity, most hits filed as inhibitors | NIH 3T3 viability, CellTiter-Glo ATP luminescence, 48-72 h; further: nearly all actives have a fitted effect of over 55% in size
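First NIH 3T3 cells are plated at 400 cells/well; next compound is pinned in; then plates incubate 48 or 72 hr at 37 °C; finally CellTiter-Glo is added and luminescence read after 10 min.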
HEK cytotox – kills HEK 293 cells. Potency, µM (titrated, usually from 115 µM), for the others: at the highest dose activity change, negative = cytotoxicity, actives largely listed as inhibitors. 94,000 compounds, 6.6% hits. HEK 293 viability, ATP luminescence (CellTiter-Glo), 48-72 h. AID 1345083; further: nearly all actives have a fitted effect of over 60% in size
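Viability of HEK 293 cells, plated at 250 cells/well, was judged by cellular ATP after compound treatment for 48 or 72 hr. Luminescence was imaged 10 min after CellTiter-Glo addition at room temperature.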
Luciferase inh – inhibitors of firefly (Photinus pyralis) luciferase; purified P. pyralis luciferase, luminescence, biochemical; Potency, µM (highest dose often 115 µM), most hits filed as inhibitors; 76,000 compounds, 2.5% hits; further: nearly all actives have a fitted effect of over 65% in size
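Luminescence read by CCD imaging after purified firefly luciferase (10nM final) was added to substrate buffer holding 10uM D-luciferin and 10uM ATP, pH 7.5, pre-dosed with compound.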
GPT2 inhibitor – inhibitors of human GPT2 alanine aminotransferase | Potency, µM (doses to about 57.7 µM), without a hit: at the highest dose activity change, negative = inhibition, most hits filed as inhibitors | Recombinant GPT2, coupled pyruvate oxidase/HRP Amplex Red fluorescence | 100,000 compounds, 0.25% hits | Q8TD30 | AID 1671188; further: nearly all actives have a fitted effect of over 60% in size
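Fluorescence of coupled pyruvate oxidase/HRP/Amplex Red system (50uM Amplex, 30 min, dark) reports pyruvate formed by GPT2. Enzyme reaction: 10ng/uL GPT2, 2mM L-alanine, 250uM a-KG, 30 min room temperature, pH 7.5; 50uM AOA control.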
* = called active by the depositor; i = inactive; ? = inconclusive; . = no result shown; ! = not confirmed by another sample; [ ] = remark or other dose. Only some compounds are listed: those with a hit (about 10% of all), similar ones and a draw of the others. Unless noted, the call rests on the fitted dose curve; in most records, active means well fitted curve in the direction sought with a large enough effect; inconclusive means small, poorly fitted or top-dose-only effect, or another doubt; inactive means no such curve, though single readings can be large; an effect the other way counts as inactive or inconclusive. On the % scale 0 is the no-effect control and ±100 the full control effect; potency means the concentration at half of the fitted maximal effect.

SMILES	NPR1 antag	NIH3T3 tox	HEK cytotox	Luciferase inh	GPT2 inhibitor
O=C(NCC1CCCCC1)c1ccc2c(c1)N(S(=O)(=O)c1ccccc1)CC2	-5%	40µM*	?	i	i
Fc1ccc(OC2CN(Cc3ccccc3)C2)c(F)c1	.	-6%[138 µM]	-7%[172 µM]	.	1%[88.5 µM]
O=C(c1ccccc1Cl)N1CCC2(C1)C(=O)N(CCc1ccccc1)c1ccccc12 (centres undefined)	62%	?	40µM*!	i	-9%
CN(C(=O)C1CCCC1)C1CCc2ccccc2C1 (centres undefined)	-19%[70.6 µM]	?	?	i	i
Cc1cc(C(=O)NC[C@@H]2CC[C@H]3C[C@@H]2C3(C)C)ccc1Cl	?	35µM*	?	i	3%[88.5 µM]
CCCCNC(=O)CC(c1cccc(OC)c1OC)c1c[nH]c2ccccc12 (centres undefined)	-19%	?	?	i	4%
COc1ccc(C(=O)NCC2CCCCC(=O)N2)cc1 (centres undefined)	3%	4%	i	i	i
O=C(NC1CCCC1)C1c2ccccc2C(=O)N(C2CCCC2)C12CCCCC2 (centres undefined)	6%	-6%	-10%	i	-4%
COCCn1c(C)cc(C(=O)N2CCC3(CC2)CC(O)CCO3)c1C (centres undefined)	-9%	-12%	3%	i	5%
COc1ccccc1-c1cccc(CN2CCCC(C(=O)NC3CCOC3)C2)c1 (centres undefined)	.	?	?	.	i
CN(C)CCCOc1nn(Cc2ccccc2)c2ccccc12	.	.	.	.	1.3µM*!
COc1ccc(C2Cn3nnc(C(=O)N4CCN(C(=O)c5ccccc5Cl)CC4)c3CO2)cc1 (centres undefined)	?	?	?	i	-11%
CC(C)c1ccc(N2CC(C(=O)N(C)C3CCSCC3)CC2=O)cc1 (centres undefined)	7%	-4%	-17%	i	?
O=C(Cc1cccs1)N1CCCN(CCc2ccccc2)c2ccccc21	-24%	32µM*	?	i	i
O=C([C@@H]1C[C@H](F)CN1C(=O)Nc1cccc(C(F)(F)F)c1)N1CCc2ccccc2C1	0%	22µM*	32µM*	i	i
CC1CCCN(C(=O)c2cc(-c3ccc(C(F)(F)F)cc3)nc3c2cnn3C)C1 (centres undefined)	.	?	45µM*	.	.
COC(=O)[C@@H]1Cc2ncn(C)c2CN1S(=O)(=O)c1ccc(F)cc1	5%[70.6 µM]	?	-2%[172 µM]	i	2%[88.5 µM]
COc1cccc(NC(=O)Cn2c(-c3cccc(Cl)c3)nc(C)c(CCO)c2=O)c1	-20%	?	79µM*	i	3%
CCOc1cccc(-c2noc(-c3ncn4c3COC(c3ccc(OC)cc3)C4)n2)c1 (centres undefined)	-3%	22µM*	22µM*	i	2%
CCN1CCC(CCNC(=O)C2CCCN(S(C)(=O)=O)CCC(=O)NCC2)CC1 (centres undefined)	-1%	3%	3%	i	i
COc1ccc(C(=O)N2CCC3(CC2)NCCc2c3[nH]c3ccccc23)cc1	-3%	-34%	79µM*	i	i
CN(Cc1cccnc1)c1nc2c(c(=O)[nH]1)CCN(Cc1cccc(Cl)c1F)CC2	-12%	?	25µM*	i	-10%
CN1CCC2(C1)CN(Cc1ccccc1)c1ccc(C(=O)Nc3ccc(F)cc3)cc12 (centres undefined)	-1%[70.6 µM]	25µM*	40µM*	i	i
Cc1nnc(-c2cc(-c3cnn(C)c3)ccn2)n1-c1ccccc1	3%[70.6 µM]	89µM*	?	i	-6%[88.5 µM]
O=C(NCC1CC1)c1cc(-c2cccs2)c2cccn2n1	.	?	71µM*	.	-30%[88.5 µM]
SMILES	NPR1 antag	NIH3T3 tox	HEK cytotox	Luciferase inh	GPT2 inhibitor
CCOc1c(CNC(=O)C2CCN(C(=O)C3CCCC3)CC2)cccc1OC	-3%	-15%	-8%	i	-9%
COc1ccc(-c2ccc3nnc(CNC(=O)CCc4ccccc4)n3n2)cc1	6%	-13%	-14%	i	1%
Cc1ccc(-c2nnc3ccc(NC4CCC4)nn23)nc1	-11%[70.6 µM]	?	?	i	i
COc1cc2c(cc1OC)C(CNC(=O)c1ccc(C)cc1)N(C(=O)NC(C)C)CC2 (centres undefined)	-1%	-3%	40µM*	i	4%
Cc1nn(-c2ccccc2)c2c1C(C(C)C)N(C1CCCN(C(=O)c3ccc(F)cc3)C1)C2=O (centres undefined)	.	?	28µM*	.	.
CN(Cc1cccnc1)C(=O)CCC1CCN(C(=O)c2ccccc2)CC1	6%	-14%	?	i	3%
Cc1noc2c(NCc3cccnc3)cc(-c3ccc(F)cc3)nc12	5%[70.6 µM]	?	?	i	-1%[88.5 µM]
COC(=O)c1ccc(COCC2=CC(C)(C)Oc3ccc(OC)cc32)cc1	.	?	35µM*	.	.
CC1=C[C@@H](CN2CCN(c3ccccn3)CC2)[C@H](C(C)C)C[C@H]1Cc1nnc(-c2ccc(C)cc2)o1	-28%	?	?	i	?
COc1ccc(-c2cc(N3CCN(C(=O)c4ccc(F)cc4F)CC3)n[nH]2)cc1	0%	?	?	i	i
CC(C)OCCCNC(=O)CN1CC2CC(C1)[C@H]1CCCC(=O)N1C2 (some centres undefined)	5%	i	6%	i	i
O=C(NC1CCCC1)c1csc(N2CCN(c3ccccc3F)CC2)n1	?	25µM*	?	i	i
COc1ccc(NC(=O)Cn2c(-c3cccc(Cl)c3)nc(C)c(CCO)c2=O)cc1OC	-5%	-22%	?	i	-16%
O=C(CC1CCCN(c2cn[nH]c(=O)c2)C1)N1CC=C(c2ccccc2)CC1 (centres undefined)	-10%	?	?	i	i
Cc1nn(-c2ccccc2)c2c1C(C(C)C)N(C1CN(C(=O)c3ccccc3)C1)C2=O (centres undefined)	.	?	45µM*	.	.
Cc1nc2c(c(-c3ccc(Cl)cc3)n1)CCN([S+](C)(=O)[O-])CC2	2%	-28%	-1%	i	4%
FC(F)(F)c1cccc(-c2cc(-c3ccncc3)c3cncn3c2)c1	-19%[70.6 µM]	35µM*	?	i	?
Cc1ccc(NC(=O)N[C@H]2C[C@@](O)(C(=O)N[C@H](CC(C)C)C(N)=O)C[C@@H](O)[C@@H]2O)cc1	5%	2%	0%	i	-8%
CCCc1ccc2oc(C(=O)N(C)Cc3snnc3C)c(C)c2c1	1%	?	40µM*	?	i[11.5 µM]

Source: PubChem BioAssay
